Reference: the supplement of paper PMC10646978
± gives the standard deviation.

Legend:
Conditions in all cases: modulator concentration 10 µM
[1] = test system: RAW-Dual (murine macrophage reporter line); assay: NF-kB reporter (SEAP) activity fold change vs agonist alone; higher = enhanced NF-kB activity
Outline: (§1)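 Compound reached 10 μM final in each well by pin transfer, onto RAW-Dual murine macrophage reporter cells seeded at 50 000 per well in 384-well plates. After 1 hour at 37 °C, the cells were stimulated overnight with a PRR agonist. SEAP in the supernatant was read with QUANTI-Blue at 620 nm absorbance for NF-κB, and Lucia luciferase was read with QUANTI-Luc luminescence for IRF. Each signal was turned into fold change against the mean agonist-only control on the same plate, and two replicate plates were averaged with propagated errors.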

[2] = test system: RAW-Dual (murine macrophage reporter line); assay: IRF reporter (Lucia luciferase) activity fold change vs agonist alone; higher = enhanced IRF activity
Outline: as §1

[3] = test system: RAW-Dual (murine macrophage reporter line); assay: viability score (confluency relative to resting cells, overnight) (fraction); higher = more viable, active = viable (0.7 or more)
Outline: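 RAW-Dual macrophages in 384-well plates were treated overnight with compound at 10 μM final. IncuCyte imaging recorded confluency, and IncuCyte software built two confluency masks across every imaged well. The viability score expresses confluency relative to resting cells and was judged against a cutoff, which a compound met only if both masks exceeded 70% of resting cells.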

[4] = agonist: CpG ODN 1826 0.5 ug/mL

SMILES | NF-kB reporter [1, 4] | NF-kB reporter ([1]; agonist: LPS 0.1 ug/mL) | NF-kB reporter ([1]; agonist: MPLA […]) | IRF reporter ([2]; agonist: 3'3'-cGAMP 10 ug/mL) | IRF reporter ([2]; agonist: LPS 0.1 ug/mL) | IRF reporter ([2]; agonist: MPLA […]) | viability score [3]
CN1C(C(=O)Nc2ccccn2)=C(O)c2sc(Cl)cc2S1(=O)=O | 0.744 ± 0.047 | 0.896 ± 0.094 | 1.08 ± 0.11 | 0.955 ± 0.043 | 1.43 ± 0.22 | 1.72 ± 0.59 | 0.967 (active)
Cl.Cl.Fc1ccc(C(c2ccc(F)cc2)N2CCN(CC=Cc3ccccc3)CC2)cc1 | 0.834 ± 0.063 | 0.999 ± 0.065 | 1.15 ± 0.029 | 0.956 ± 0.089 | 0.896 ± 0.051 | 1.1 ± 0.16 | 0.996 (active)
CCn1ccc(C(=O)N2CCN(c3cc(C(F)(F)F)nc(C)n3)CC2)n1 | 1.27 ± 0.098 | 1.07 ± 0.092 | 1.01 ± 0.05 | 0.637 ± 0.028 | 0.744 ± 0.035 | 0.839 ± 0.11 | 1 (active)
Cl.Cn1c(=N)n(CC(O)c2ccco2)c2ccccc21 (configuration not stated) | 1.05 ± 0.061 | 1.09 ± 0.077 | 0.969 ± 0.069 | 1.22 ± 0.04 | 1.46 ± 0.21 | 1.3 ± 0.18 | 0.992 (active)
COc1ccccc1Cn1c(SC)nc2c(-c3ccccc3)c[nH]c2c1=O | 1.51 ± 0.064 | 0.889 ± 0.11 | 0.997 ± 0.053 | 0.114 ± 0.0059 | 1.05 ± 0.19 | 1.41 ± 0.36 | 0.948 (active)
O=C(Oc1coc(CSc2ncccn2)cc1=O)c1ccc([N+](=O)[O-])cc1 | 0.972 ± 0.16 | 1.15 ± 0.13 | 1.03 ± 0.15 | 0.996 ± 0.03 | 1 ± 0.22 | 1.03 ± 0.1 | 0.986 (active)
CC(=O)Nc1nc(C2CC2)cc(-c2ccco2)c1C#N | 1.38 ± 0.23 | 1.09 ± 0.09 | 1.02 ± 0.08 | 0.937 ± 0.026 | 1.16 ± 0.12 | 1.17 ± 0.12 | 1 (active)
Cc1ccc(-n2c(=O)c3c4c(sc3n3c(S)nnc23)CCCC4)cc1 | 0.968 ± 0.063 | 1.07 ± 0.069 | 0.923 ± 0.1 | 0.959 ± 0.035 | 1.41 ± 0.21 | 1.15 ± 0.1 | 0.993 (active)
N[C@@H]1CONC1=O | 0.988 ± 0.074 | 0.913 ± 0.14 | 0.959 ± 0.037 | 0.929 ± 0.092 | 1.05 ± 0.094 | 1.06 ± 0.082 | 1 (active)
COc1ccccc1OCC(O)CN1CCN(CC(=O)Nc2c(C)cccc2C)CC1 (configuration not stated) | 0.99 ± 0.087 | 0.943 ± 0.089 | 1.06 ± 0.056 | 0.967 ± 0.092 | 0.996 ± 0.061 | 0.936 ± 0.078 | 1 (active)
O=C(Nc1ccc(F)cc1)c1ccco1 | 0.904 ± 0.074 | 1.11 ± 0.12 | 1 ± 0.038 | 0.879 ± 0.15 | 1.03 ± 0.042 | 0.915 ± 0.11 | 0.996 (active)
CC(C)OC(=O)c1c(NC(=O)C2CC=CCC2C(=O)O)sc2c1CCCC2 (configuration not stated) | 0.92 ± 0.12 | 0.999 ± 0.056 | 0.901 ± 0.054 | 0.965 ± 0.024 | 1.29 ± 0.18 | 1.14 ± 0.28 | 1.01 (active)
OCc1ccccc1OC1OC(CO)C(O)C(O)C1O (configuration not stated) | 1.13 ± 0.27 | 1.07 ± 0.094 | 1.05 ± 0.069 | 0.889 ± 0.03 | 1.22 ± 0.23 | 1.13 ± 0.19 | 1 (active)
COc1ccc(C)cc1NC(=O)CN(c1cccc(Br)c1)S(=O)(=O)c1ccccc1 | 0.904 ± 0.077 | 0.97 ± 0.053 | 0.915 ± 0.062 | 0.94 ± 0.023 | 1.11 ± 0.092 | 0.809 ± 0.18 | 1.02 (active)
CC1(C)CC(=O)C2=C(C1)OC(N)=C(C#N)C21C(=O)Nc2ccc(Br)cc21 (configuration not stated) | 0.954 ± 0.077 | 1.05 ± 0.08 | 0.955 ± 0.057 | 0.967 ± 0.032 | 1.18 ± 0.1 | 1.03 ± 0.096 | 1.01 (active)
Cc1n[nH]c(C)c1S(=O)(=O)N1CCCN(C(=O)Cc2ccccc2Cl)CC1 | 1.03 ± 0.051 | 1.14 ± 0.11 | 1 ± 0.18 | 1.05 ± 0.053 | 1.21 ± 0.074 | 1.26 ± 0.11 | 0.979 (active)
Nc1ncnc2c1ncn2[C@@H]1O[C@H](CO)[C@@H](O)[C@@H]1O | 1.15 ± 0.095 | 0.941 ± 0.047 | 1.02 ± 0.053 | 0.953 ± 0.067 | 0.983 ± 0.077 | 1.02 ± 0.12 | 0.991 (active)
Cl.O=C(O)/C=C/c1ccc(Cn2ccnc2)cc1 | 1.43 ± 0.19 | 1.32 ± 0.25 | 0.979 ± 0.069 | 0.909 ± 0.028 | 1.34 ± 0.23 | 0.87 ± 0.096 | 0.988 (active)
CC(=O)CCc1oc2ccc([N+](=O)[O-])cc2c1-c1ccc(C)o1 | 1.04 ± 0.12 | 0.837 ± 0.065 | 0.825 ± 0.084 | 0.817 ± 0.048 | 0.849 ± 0.12 | 0.713 ± 0.17 | 0.973 (active)
COc1ccc(C2OCC3C(c4ccc(OC)c(OC)c4)OCC23)cc1OC (configuration not stated) | 1.18 ± 0.091 | 1.03 ± 0.094 | 1.08 ± 0.11 | 1.11 ± 0.088 | 1.07 ± 0.13 | 1.21 ± 0.23 | 1.01 (active)
O=[N+]([O-])c1ccc(C=Nc2sc3c(c2-c2nc4ccccc4s2)CCCC3)cc1 | 0.94 ± 0.059 | 0.955 ± 0.059 | 0.983 ± 0.057 | 0.94 ± 0.04 | 1.2 ± 0.12 | 0.93 ± 0.089 | 1 (active)
Cc1cnc2c(c1N1CCC(Cc3ccccc3)CC1)c(=O)n(C)c(=O)n2C | 0.97 ± 0.06 | 1.08 ± 0.084 | 0.996 ± 0.051 | 1.06 ± 0.044 | 1.01 ± 0.088 | 1.07 ± 0.26 | 0.999 (active)
CSCCC(NC(C)=O)C(=O)N1CCc2nc3ccc(F)cn3c(=O)c2C1 (configuration not stated) | 1.05 ± 0.097 | 1.05 ± 0.088 | 0.906 ± 0.074 | 0.97 ± 0.085 | 1.24 ± 0.15 | 1.13 ± 0.12 | 1.01 (active)
Cc1cccc(OCCCSc2nc3ccccc3[nH]2)c1 | 0.919 ± 0.076 | 0.973 ± 0.11 | 1.14 ± 0.11 | 0.671 ± 0.021 | 1.28 ± 0.21 | 1.39 ± 0.24 | 0.949 (active)
Cc1ccccc1CNC(=O)CN(c1cccc(C(F)(F)F)c1)S(C)(=O)=O | 1.11 ± 0.097 | 1.07 ± 0.11 | 1.03 ± 0.041 | 0.956 ± 0.095 | 1.11 ± 0.13 | 1.03 ± 0.24 | 1 (active)
COc1cc2c(cc1OC)C1C(=O)c3ccc4c(c3OC1CO2)C=CC(C)(C)O4 (configuration not stated) | 0.92 ± 0.071 | 0.99 ± 0.096 | 1.55 ± 0.14 | 0.853 ± 0.04 | 1.62 ± 0.26 | 2.12 ± 0.42 | 0.986 (active)
